From PubChem BioAssay
NS1 function inh = inhibitors of influenza NS1 protein function; AID 2326; Potency, µM (top dose mostly 46.1 µM), for inactives: at the top dose activity, positive = more growth; 270,000 compounds, 0.4% hits; further: actives are rising curves; nearly all actives have a fitted effect of over 50% in size
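S. cerevisiae expressing influenza A NS1, grown in glucose, washed, then diluted 1:100 into pH 6.0 -URA galactose medium with 23 nl compound. Growth recovery read as OD600; NS1-free strain serves as control.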
SARS PLP yeast = inhibitors of SARS-CoV papain-like protease in yeast. 330,000 compounds, 0.19% hits. Potency, µM (highest dose often 32.9 µM), for the others: at the top dose activity, positive = growth rescue, actives largely listed as activators. AID 485353. S. cerevisiae expressing SARS-CoV PLpro, growth rescue; further: 0% is about no effect; nearly all actives have a fitted effect of over 55% in size
Pf growth 48h = inhibits P. falciparum growth in the first generation, 48 h | Potency, µM (titrated, usually from 28.7 µM), without a hit: at the top dose activity change, negative = inhibition, most hits filed as inhibitors | P. falciparum luciferase growth in erythrocytes, 48 h | AID 504832 | 310,000 compounds, 5.9% hits; active means well fitted inhibition curve with a large enough effect; inconclusive means small, poorly fitted or top-dose-only effect, or another doubt; inactive means no such curve, though single readings can be large or run the other way; further: on the % scale 0 is the no-effect control and ±100 the full control effect
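Luciferase-expressing parasites in RBCs, 2% Hct / 0.1% parasitemia final; RPMI 1640 + 0.5% Albumax; 37 C, 5% CO2, one generation; luminescence read-out, lower signal = inhibition.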
Pf growth 96h = inhibits malaria parasite growth, 96 h | P. falciparum luciferase reporter growth, 96 h | Potency, µM (highest dose often 28.7 µM), for the others: at the top dose activity change, negative = inhibition, actives largely listed as inhibitors | 320,000 compounds, 6.9% hits | AID 504834; active means well fitted inhibition curve with a large enough effect; inconclusive means small, poorly fitted or top-dose-only effect, or another doubt; inactive means no such curve, though single readings can be large or run the other way; further: on the % scale 0 is the no-effect control and ±100 the full control effect
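Erythrocytes infected with luciferase-expressing P. falciparum were dispensed at 2% hematocrit and 0.05% parasitemia (final), then incubated with compounds 96 hours at 37 C in 5% CO2. Luminescence after detection reagent addition reported growth.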
RE007 growth inh = less growth of the S. pombe RE007 Vpr strain; S. pombe RE007 Vpr strain, BacTiter-Glo ATP luminescence, 24 h; 360,000 compounds, 0.21% hits; Potency, µM (doses to about 92.2 µM), without a hit: at the highest dose activity change, negative = less growth, usual class: inhibitors; AID 651644; active means well fitted falling curve with a large enough effect; inconclusive means small, poorly fitted or top-dose-only effect; inactive means no such curve, though single readings can be large or run the other way; further: on the % scale 0 is the no-effect control and ±100 the full control effect; nearly all actives have a fitted effect of over 50% in size
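Fission yeast RE007 carrying one integrated HIV-1 vpr copy, seeded at OD 0.01 in PMG+AL medium with 23 nL pinned compound. Grown 24 h at 30 degrees; viability read by BacTiter-Glo luminescence after 5 min.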
* hit, by the source's call; ! = not confirmed by another sample; [ ] = another dose, or the depositor's remark. The list is not random: actives were taken first. Their share in the collection is about 9.5%. Unless noted, the call rests on the fitted dose curve. Potency means the concentration at half of the fitted maximal effect.

What do the screens show for `CCN(CC)S(=O)(=O)c1ccc2c(c1)C(=NO)c1cc(S(=O)(=O)N(CC)CC)ccc1-2`?
NS1 function inh: -2.0%; SARS PLP yeast: 3.1%; Pf growth 48h: 9.28µM*; Pf growth 96h: 8.28µM*; RE007 growth inh: 0.0%

Results for O=C(NC1CCCCC1)C(c1ccc(Cl)cc1)N(C(=O)c1cnccn1)c1ccc2c(c1)OCO2 (stereo not drawn) ?
NS1 function inh: -4.6%; SARS PLP yeast: -0.8%; Pf growth 48h: 10.4µM*; Pf growth 96h: -14.6%; RE007 growth inh: -0.7%

What do the screens show for `Cc1cccc(-c2cc3nc4c(c(N5CCOCC5)n3n2)CCCC4)c1`?
NS1 function inh: -80.3%; SARS PLP yeast: -27.6%; Pf growth 48h: inconclusive; Pf growth 96h: 74.6%; RE007 growth inh: -16.9%

How did COc1ccc(NC(=O)c2cc(S(=O)(=O)N3CCc4ccccc43)cn2C)cc1 do in these assays?
NS1 function inh: 0.1%; SARS PLP yeast: 7.0%; Pf growth 48h: 9.28µM*; Pf growth 96h: -10.3%; RE007 growth inh: 12.9%

Results for Cc1ccccc1NC(=O)Cc1nc(-c2c[nH]c(C(=O)N3CCCC3)c2)cs1 ?
SARS PLP yeast: 6.4%; Pf growth 48h: 9.28µM*; Pf growth 96h: 10.4µM*; RE007 growth inh: 0.4%

What do the screens show for `CC(C)(C)c1ccc(-c2nnc(SCC(=O)NC3CC3)o2)cc1`?
SARS PLP yeast: 3.4%; Pf growth 48h: 2.08µM*; Pf growth 96h: 1.31µM*; RE007 growth inh: 3.0%

What do the screens show for `CN(C(=O)C1CCCN(c2ncnc3c2nc2n3CCCCC2)C1)c1cccc(Cl)c1` (stereo not drawn)?
NS1 function inh: -56.8%; SARS PLP yeast: -1.5%; Pf growth 48h: 2.94µM*; Pf growth 96h: -2.6%; RE007 growth inh: -11.2%

Results for CCN(C(=O)COC(=O)c1oc2ccccc2c1C)c1c(N)n(Cc2ccccc2)c(=O)[nH]c1=O ?
SARS PLP yeast: -0.8%; Pf growth 48h: inconclusive; Pf growth 96h: inconclusive; RE007 growth inh: -20.6%

How did O=S(CC(O)COCc1ccc(Cl)cc1)c1ccccn1 (stereo not drawn) do in these assays?
NS1 function inh: 3.9%; SARS PLP yeast: 1.8%; Pf growth 48h: 6.9%; RE007 growth inh: 12.0%

Results for Oc1ccccc1CN(Cc1ccco1)CC(O)COCc1ccc(Cl)cc1 (stereo not drawn) ?
NS1 function inh: -47.5%; SARS PLP yeast: -13.2%; Pf growth 48h: 2.94µM*; Pf growth 96h: 2.08µM*; RE007 growth inh: 3.8%

Results for COc1ccc(NC(C)=O)cc1NC(C)C(=O)Nc1cc(C(F)(F)F)ccc1N1CCOCC1 (stereo not drawn) ?
NS1 function inh: -1.5%; SARS PLP yeast: 0.9%; Pf growth 48h: 3.7µM*; Pf growth 96h: inconclusive; RE007 growth inh: -13.7%

What do the screens show for `CCCCCCCCOC(=O)c1nc(Cl)c(Cl)c(N)c1Cl`?
NS1 function inh: -8.0%; SARS PLP yeast: -45.7%; Pf growth 48h: inconclusive; Pf growth 96h: inconclusive; RE007 growth inh: -12.5%

Results for CCOCCCN1C(=O)CN(C2CCCCCC2)C(=O)C1c1ccc(OC)cc1 (stereo not drawn) ?
NS1 function inh: -1.0%; SARS PLP yeast: -1.0%; Pf growth 48h: inconclusive; Pf growth 96h: 0.828µM*; RE007 growth inh: -1.7%

What do the screens show for `COc1ccc(CN2CCC2(C)C(=O)Nc2cnc3ccccc3c2)c2ccccc12` (stereo not drawn)?
RE007 growth inh: -3.3%[18.4 µM]

Results for O=c1oc2ccccc2c(O)c1/C=N/c1nc(-c2ccc(O)c(O)c2)cs1 ?
NS1 function inh: 17.8%

Results for COc1ccc(C2=NOC(CNC(N)=S)C2)cc1 (stereo not drawn) ?
SARS PLP yeast: -3.4%; Pf growth 48h: inactive; Pf growth 96h: 2.62µM*; RE007 growth inh: -7.9%

Results for O=C1CC[C@@H](C(=O)O)N1 ?
Pf growth 48h: inconclusive; Pf growth 96h: 13.5µM*!; RE007 growth inh: -6.0%

What do the screens show for `COc1ccc(OC)c(-n2c(-c3ccc(S(C)(=O)=O)cc3)cc(C=O)c2C)c1`?
NS1 function inh: inconclusive; SARS PLP yeast: 1.3%; Pf growth 48h: 11.7µM*; Pf growth 96h: inconclusive; RE007 growth inh: -18.3%
